Reference: PubChem BioAssay (NCATS)
A number with no mark means an inactive call. Inconclusive results are not listed. The source made the active and inactive calls. Unless noted, calls follow the shape of the dose curve; as a rule, active = well fitted curve in the direction sought with a large enough effect; inconclusive = small, poorly fitted or top-dose-only effect, or another doubt; inactive = no such curve, though single readings can be large; an effect the other way counts as inactive or inconclusive.

What was measured:
[1] = target: Cytochrome P450 1A2 (Homo sapiens) (UniProt P05177); test: p450-cyp1a2 (AID 410; calls by dose curve; also: potency is read from the fitted curve at half-maximal effect;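 as to activity change, negative = inhibition: -100% = full effect of reference inhibitor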)
Sequence of Cytochrome P450 1A2 (Homo sapiens) (P05177 whole entry, looked up): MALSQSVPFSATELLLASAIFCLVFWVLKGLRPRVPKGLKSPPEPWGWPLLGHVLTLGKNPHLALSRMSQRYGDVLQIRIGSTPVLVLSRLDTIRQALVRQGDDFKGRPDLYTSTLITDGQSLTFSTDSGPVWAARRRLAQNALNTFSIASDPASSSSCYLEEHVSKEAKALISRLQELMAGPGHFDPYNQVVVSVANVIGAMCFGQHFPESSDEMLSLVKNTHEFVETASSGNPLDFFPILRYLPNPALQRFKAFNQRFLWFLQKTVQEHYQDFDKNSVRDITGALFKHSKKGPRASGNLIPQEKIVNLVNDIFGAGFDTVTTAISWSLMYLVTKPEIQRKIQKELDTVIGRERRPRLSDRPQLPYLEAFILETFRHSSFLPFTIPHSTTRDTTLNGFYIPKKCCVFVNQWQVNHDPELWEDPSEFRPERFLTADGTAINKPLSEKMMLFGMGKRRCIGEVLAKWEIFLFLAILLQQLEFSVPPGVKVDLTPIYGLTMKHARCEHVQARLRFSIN
Summary of the method: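 Inhibition was calculated relative to 57 uM furafylline (full inhibition). The reaction used human CYP1A2 at 20nM with Luciferin-ME at its Km, 100uM, driven by an NADPH-regenerating system for 60 min at room temperature.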

[2] = NFAT Signaling Pathway (AID 444; active = well fitted curve in either direction with a large enough effect, not every such curve was filed as active;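 also: carbachol stimulus at about its EC50 of 1 µM final; % is scaled to controls: 0 for no effect and ±100 for the full control effect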); details: Jurkat NFAT-bla M1, carbachol, beta-lactamase ratio, 5 h; at 7.69 µM (top of the series) unless noted
Summary of the method: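 Jurkat cells carrying an NFAT-driven β-lactamase reporter and co-transfected muscarinic M1 receptor were treated with compound plus carbachol (1 uM final, an EC50 level) for 5 h at 37 °C. CCF4 loading followed for 1 h at RT; 460/530 nm ratio gave %activity.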

[3] = Stat Signaling Pathway (AID 446; active = well fitted curve in either direction with a large enough effect, not every such curve was filed as active;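 also: ME-180 cervical cancer cells given 40 pM IL-6 alongside compound; SIE-controlled beta-lactamase reporter measured as 460/530 nm FRET emission ratio; % is scaled to controls: 0 for no effect and ±100 for the full control effect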); details: ME-180 SIE beta-lactamase reporter, IL-6 stimulated, 5 h; at 7.69 µM (top of the series) unless noted
Summary of the method: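 ME-180 SIE-bla cells; overnight plating; cpd + IL-6 40 pM, 5 h, 37 C; LiveBLAzer 2.5 h RT; 460/530 nm emission ratio. Normalized to 300 pM IL-6 and 125 nM JAK inhibitor controls.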

[4] = target: Glucocorticoid receptor (Homo sapiens) (UniProt P04150); test: GR-GFP Redistribution (AID 450;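 active = compounds whose dose series gives a full or clear partial fitted curve of increased nuclear translocation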; also: potency is read from the fitted curve at half-maximal effect); details: U2OS GR-GFP nuclear translocation, laser cytometry, 2 h
Sequence of Glucocorticoid receptor (Homo sapiens) (P04150 whole entry, looked up, the tested form may be a part): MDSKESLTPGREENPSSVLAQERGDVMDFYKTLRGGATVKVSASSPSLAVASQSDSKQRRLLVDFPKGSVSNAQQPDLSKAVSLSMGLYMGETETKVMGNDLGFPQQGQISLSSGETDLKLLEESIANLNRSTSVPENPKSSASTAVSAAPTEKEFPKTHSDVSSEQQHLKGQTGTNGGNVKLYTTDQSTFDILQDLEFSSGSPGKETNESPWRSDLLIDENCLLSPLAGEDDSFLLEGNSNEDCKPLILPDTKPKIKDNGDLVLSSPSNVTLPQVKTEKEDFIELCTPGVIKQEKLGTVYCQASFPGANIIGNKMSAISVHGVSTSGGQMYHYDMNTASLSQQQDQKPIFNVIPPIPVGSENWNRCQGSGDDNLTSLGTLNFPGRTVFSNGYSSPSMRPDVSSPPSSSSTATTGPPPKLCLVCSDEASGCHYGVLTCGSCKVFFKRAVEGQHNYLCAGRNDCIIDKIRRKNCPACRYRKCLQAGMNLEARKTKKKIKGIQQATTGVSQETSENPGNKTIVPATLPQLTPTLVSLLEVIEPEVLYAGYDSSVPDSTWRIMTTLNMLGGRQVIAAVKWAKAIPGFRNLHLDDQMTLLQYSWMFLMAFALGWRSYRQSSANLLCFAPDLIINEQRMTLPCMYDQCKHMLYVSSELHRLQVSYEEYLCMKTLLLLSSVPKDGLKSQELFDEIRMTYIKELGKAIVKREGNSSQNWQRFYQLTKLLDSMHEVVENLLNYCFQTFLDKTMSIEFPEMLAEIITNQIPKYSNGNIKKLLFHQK

[5] = target: Glucocorticoid receptor (Homo sapiens) (UniProt P04150); test: GR-EFC Redistribution (AID 451; calls by dose curve; also: potency is read from the fitted curve at half-maximal effect); details: CHO-K1 GR-EFC translocation, beta-gal luminescence, 2 h
Summary of the method: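 CHO-K1 cells stably expressing nuclear-localized β-gal enzyme acceptor and GR fused C-terminally to the enzyme donor fragment; ligand-driven nuclear translocation restores β-gal by complementation. Compounds titrated up to 46 uM final, 2 h at 37 °C; luminescence read.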

[6] = target: Mitogen-activated protein kinase 10 (Mus musculus) (UniProt Q61831); test: JNK3 AlphaScreen Assay (AID 530; active = well fitted curve in either direction with a large enough effect, not every such curve was filed as active;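 also: kinase came from lysate of stimulated human HepG2 cells; signal reports phosphorylation of biotinylated GST-cJun 1-79 at Ser73 with 10 µM ATP; % is scaled to controls: 0 for no effect and ±100 for the full control effect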)
Summary of the method: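 JNK3 came from HepG2 lysates pre-activated with IL-1beta and TNF-alpha and phosphorylated biotinylated GST-cJun (1-79) at 10 uM ATP, pH 7.6, room temperature. Compounds were titrated. AlphaScreen signal used anti-phospho-cJun (Ser73) antibody.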

[7] = target: 3',5'-cyclic-AMP phosphodiesterase 4B (Homo sapiens) (UniProt Q07343); test: qHTS Assay for Inhibitors of PDE-IV (AID 607; active = well fitted activation curve with a large enough effect in the main read-out, with a control signal flat, not every such curve was filed as active; also: % of control where 0% means no effect)
Sequence of 3',5'-cyclic-AMP phosphodiesterase 4B (Homo sapiens) (Q07343 whole entry, looked up): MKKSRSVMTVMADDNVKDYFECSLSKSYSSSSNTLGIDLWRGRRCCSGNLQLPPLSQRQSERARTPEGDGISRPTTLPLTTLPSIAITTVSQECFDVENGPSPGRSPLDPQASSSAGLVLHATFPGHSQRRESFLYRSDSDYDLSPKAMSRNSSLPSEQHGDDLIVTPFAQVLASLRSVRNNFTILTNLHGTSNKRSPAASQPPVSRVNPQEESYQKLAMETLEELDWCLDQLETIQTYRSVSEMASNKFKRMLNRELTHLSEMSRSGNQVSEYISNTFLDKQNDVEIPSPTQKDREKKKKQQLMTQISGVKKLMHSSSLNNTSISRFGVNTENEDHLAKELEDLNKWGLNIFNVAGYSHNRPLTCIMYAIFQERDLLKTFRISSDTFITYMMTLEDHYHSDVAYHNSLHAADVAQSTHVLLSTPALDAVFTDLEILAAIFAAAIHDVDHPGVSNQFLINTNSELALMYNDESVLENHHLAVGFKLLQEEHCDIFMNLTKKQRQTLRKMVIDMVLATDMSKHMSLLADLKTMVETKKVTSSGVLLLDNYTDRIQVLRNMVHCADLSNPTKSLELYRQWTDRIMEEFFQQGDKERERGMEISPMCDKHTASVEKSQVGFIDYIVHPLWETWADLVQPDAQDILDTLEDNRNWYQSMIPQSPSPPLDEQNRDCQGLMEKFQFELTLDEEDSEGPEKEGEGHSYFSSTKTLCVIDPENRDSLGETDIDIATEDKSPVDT
Summary of the method: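 ACTOne HEK293 cells carry a modified cAMP-gated CNG channel and express endogenous PDE4; plated 1000 cells/well, compounds up to 22.9 uM final. Membrane-potential dye fluorescence (ex 535/em 590) was read; parental cells received 10 uM forskolin + 100 uM RO 20-1724.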

[8] = target: Cytochrome P450 3A4 (Homo sapiens) (UniProt P08684); test: qHTS Assay for Inhibitors and Substrates of Cytochrome P450 3A4 (AID 884); also: potency is read from the fitted curve at half-maximal effect; nearly all actives have a fitted effect of over 50% in size
Sequence of Cytochrome P450 3A4 (Homo sapiens) (P08684 whole entry, looked up): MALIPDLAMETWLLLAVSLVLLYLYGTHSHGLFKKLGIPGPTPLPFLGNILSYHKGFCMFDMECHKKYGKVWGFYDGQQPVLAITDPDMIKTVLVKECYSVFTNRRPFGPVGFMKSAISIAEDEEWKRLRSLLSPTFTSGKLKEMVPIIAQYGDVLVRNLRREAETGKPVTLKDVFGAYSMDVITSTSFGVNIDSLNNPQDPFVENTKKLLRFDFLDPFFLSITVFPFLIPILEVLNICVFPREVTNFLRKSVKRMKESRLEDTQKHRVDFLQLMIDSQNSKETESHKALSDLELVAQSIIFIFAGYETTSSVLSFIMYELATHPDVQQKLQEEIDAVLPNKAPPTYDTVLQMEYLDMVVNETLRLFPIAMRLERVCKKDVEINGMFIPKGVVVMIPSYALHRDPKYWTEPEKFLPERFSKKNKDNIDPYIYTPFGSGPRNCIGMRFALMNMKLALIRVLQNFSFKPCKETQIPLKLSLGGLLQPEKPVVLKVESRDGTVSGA
Summary of the method: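 20 nM human CYP3A4 with 25 uM Luciferin-PPXE (at KM) in 200 mM KPO4, preincubated 10 min with compound; NADPH regeneration started a 60 min RT reaction. Luciferin detected by luminescence, normalized to 57 uM ketoconazole as full inhibition.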

[9] = target: Cytochrome P450 3A4 (Homo sapiens) (UniProt P08684); test: qHTS Assay for Activators of Cytochrome P450 3A4 (AID 885); also: nearly all actives have a fitted effect of over 65% in size
Summary of the method: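 20nM CYP3A4 + 25uM Luciferin-PPXE (=KM), 200mM KPO4; cpd 10 min RT; NADPH regen, 60 min RT; stop w/ detection buffer, 20 min; luminescence. Normalized to 57 uM ketoconazole.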

[10] = target: Cytochrome P450 2C19 (Homo sapiens) (UniProt P33261); test: qHTS Assay for Inhibitors and Substrates of Cytochrome P450 2C19 (AID 899); also: potency is read from the fitted curve at half-maximal effect; nearly all actives have a fitted effect of over 60% in size
Sequence of Cytochrome P450 2C19 (Homo sapiens) (P33261 whole entry, looked up): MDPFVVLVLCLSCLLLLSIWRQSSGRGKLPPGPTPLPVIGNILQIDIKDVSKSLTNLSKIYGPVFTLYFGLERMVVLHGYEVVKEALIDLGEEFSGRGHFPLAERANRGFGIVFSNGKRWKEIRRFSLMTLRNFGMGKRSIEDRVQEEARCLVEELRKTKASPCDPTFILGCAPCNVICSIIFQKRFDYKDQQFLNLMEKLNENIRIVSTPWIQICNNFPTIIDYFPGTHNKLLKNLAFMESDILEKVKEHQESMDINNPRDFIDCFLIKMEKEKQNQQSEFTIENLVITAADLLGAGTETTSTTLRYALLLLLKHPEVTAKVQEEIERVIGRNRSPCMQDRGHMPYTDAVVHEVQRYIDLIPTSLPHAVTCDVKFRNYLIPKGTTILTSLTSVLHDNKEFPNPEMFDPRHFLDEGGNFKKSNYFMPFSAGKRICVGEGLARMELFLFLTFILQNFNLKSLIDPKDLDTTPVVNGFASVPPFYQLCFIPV
Summary of the method: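 NADPH-dependent conversion of Luciferin-H EGE (10uM, at KM) by 5nM enzyme in 50mM KPO4, 60 min at 37C following 10 min compound preincubation. Stopped with luciferin detection buffer; luminescence read after 20 min.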

[11] = target: Dual specificity protein kinase CLK4 (Homo sapiens) (UniProt Q9HAZ1); test: qHTS Assay for Inhibitors of CDC-like Kinase 4 (Kinase-Glo Assay) (AID 1770); also: potency is read from the fitted curve at half-maximal effect; nearly all actives have a fitted effect of over 65% in size
Sequence of Dual specificity protein kinase CLK4 (Homo sapiens) (Q9HAZ1 whole entry, looked up): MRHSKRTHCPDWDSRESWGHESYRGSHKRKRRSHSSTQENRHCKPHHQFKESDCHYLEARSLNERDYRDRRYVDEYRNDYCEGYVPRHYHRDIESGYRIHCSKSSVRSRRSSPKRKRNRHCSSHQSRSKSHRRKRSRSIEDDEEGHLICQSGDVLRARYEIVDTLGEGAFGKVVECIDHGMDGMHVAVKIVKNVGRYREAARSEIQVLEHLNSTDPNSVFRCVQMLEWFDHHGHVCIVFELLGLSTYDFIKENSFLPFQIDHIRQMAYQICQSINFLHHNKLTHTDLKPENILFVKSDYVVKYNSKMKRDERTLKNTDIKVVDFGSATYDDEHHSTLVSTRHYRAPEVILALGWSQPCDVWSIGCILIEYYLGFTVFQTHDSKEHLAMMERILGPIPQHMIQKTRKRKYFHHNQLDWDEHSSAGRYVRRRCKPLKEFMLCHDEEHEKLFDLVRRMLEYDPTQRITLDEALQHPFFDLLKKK
Summary of the method: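 25 nM Clk4 with 100 uM RS repeat peptide and 1 uM ATP (final) in Tris pH7.5, 10 mM MgCl2, 4.5 h at room temperature. Remaining ATP measured by Kinase-Glo luciferase luminescence.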

[12] = target: Ubiquitin carboxyl-terminal hydrolase 1 (Homo sapiens) (UniProt O94782); test: Inhibitors of USP1/UAF1: Pilot qHTS (AID 504865);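 also: rhodamine fluorescence freed from ubiquitin-rhodamine substrate followed over time; top concentration of the series differs between compounds; % is scaled to controls: 0 for no effect and ±100 for the full control effect; nearly all actives have a fitted effect of over 35% in size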
Sequence of Ubiquitin carboxyl-terminal hydrolase 1 (Homo sapiens) (O94782 whole entry, looked up): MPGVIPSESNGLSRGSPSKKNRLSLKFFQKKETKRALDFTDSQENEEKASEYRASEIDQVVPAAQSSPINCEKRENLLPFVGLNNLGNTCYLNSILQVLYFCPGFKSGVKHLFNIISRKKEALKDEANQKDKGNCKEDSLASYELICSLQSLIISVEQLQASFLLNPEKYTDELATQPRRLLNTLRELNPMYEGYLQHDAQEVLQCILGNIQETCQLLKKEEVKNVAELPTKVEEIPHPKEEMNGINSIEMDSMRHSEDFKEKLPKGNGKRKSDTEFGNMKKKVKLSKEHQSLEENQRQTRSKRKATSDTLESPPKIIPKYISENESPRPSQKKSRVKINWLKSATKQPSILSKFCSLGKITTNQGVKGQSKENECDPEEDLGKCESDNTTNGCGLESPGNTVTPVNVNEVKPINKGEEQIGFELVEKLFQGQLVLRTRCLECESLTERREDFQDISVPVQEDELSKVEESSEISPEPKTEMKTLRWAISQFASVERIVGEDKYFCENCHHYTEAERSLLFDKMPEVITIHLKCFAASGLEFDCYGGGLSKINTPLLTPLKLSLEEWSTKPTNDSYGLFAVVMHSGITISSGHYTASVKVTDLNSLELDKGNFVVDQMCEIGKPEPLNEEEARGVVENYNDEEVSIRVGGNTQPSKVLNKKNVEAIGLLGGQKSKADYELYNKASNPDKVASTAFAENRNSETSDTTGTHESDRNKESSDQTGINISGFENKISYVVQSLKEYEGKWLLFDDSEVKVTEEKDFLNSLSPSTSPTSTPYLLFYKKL
Summary of the method: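 USP1/UAF1 complex at 1 nM preincubated 15 min at room temperature with compound, then Ub-Rho substrate added at 150 nM final. Fluorescence (480/540 nm) read kinetically in 50 mM HEPES pH 7.8, 0.5 mM EDTA, 1 mM TCEP, 0.1 mg/ml BSA, 0.01% Tween-20.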

[13] = Primary qHTS for small molecule stabilizers of the endoplasmic reticulum resident proteome: Secreted ER Calcium Modulated Protein (SERCaMP) assay (AID 1508630); also: % is scaled to controls: 0 for no effect and ±100 for the full control effect
Summary of the method: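 GLuc-SERCaMP-expressing SH-SY5Y cells, pretreated 16 h with compound, are challenged with thapsigargin to empty ER calcium stores; after 4 h, coelenterazine is added directly to the medium and luminescence is imaged.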

[14] = target: Lysosomal acid glucosylceramidase (Homo sapiens) (UniProt P04062); test: Glucocerebrosidase-p2 (AID 348; in the data active = potency below about 10 µM; also: potency is read from the fitted curve at half-maximal effect); details: purified GBA, blue fluorogenic substrate, 40 min
Sequence of Lysosomal acid glucosylceramidase (Homo sapiens) (P04062 whole entry, looked up): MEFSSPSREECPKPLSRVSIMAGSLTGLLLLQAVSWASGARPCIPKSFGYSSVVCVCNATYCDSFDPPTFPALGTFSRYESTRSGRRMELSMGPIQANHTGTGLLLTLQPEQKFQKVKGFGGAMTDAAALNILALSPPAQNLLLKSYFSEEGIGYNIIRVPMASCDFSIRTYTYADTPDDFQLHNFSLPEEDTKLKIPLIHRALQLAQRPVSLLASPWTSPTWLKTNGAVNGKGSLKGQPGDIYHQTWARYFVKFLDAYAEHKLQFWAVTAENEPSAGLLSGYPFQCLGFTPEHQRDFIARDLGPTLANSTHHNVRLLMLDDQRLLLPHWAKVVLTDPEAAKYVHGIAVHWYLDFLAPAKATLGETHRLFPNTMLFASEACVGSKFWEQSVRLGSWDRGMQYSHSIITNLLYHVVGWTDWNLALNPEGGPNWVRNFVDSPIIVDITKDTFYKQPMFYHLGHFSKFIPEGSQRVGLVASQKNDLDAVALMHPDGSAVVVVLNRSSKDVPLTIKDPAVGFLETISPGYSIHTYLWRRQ
Summary of the method: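 Compounds titrated from 0.6 nM upwards against 0.2 nM enzyme in pH 5.9 citric acid/KH2PO4, taurocholate, tween-20; blue fluorogenic substrate 80 uM, 40 min room temperature, stopped and read Ex 365/Em 440 for AC50.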

[15] = AP1 Signaling Pathway (AID 357; active = well fitted curve in either direction with a large enough effect, not every such curve was filed as active); details: ME-180 AP-1-bla reporter, EGF-induced, beta-lactamase ratio, 5 h; at 7.69 µM (top of the series) unless noted
Summary of the method: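 Beta-lactamase reporter under AP-1 response element, ME-180 background. Stimulus: EC50 EGF. Compound exposure 5 h, 37 °C. Detection: CCF4, 2.5 h RT, 460/530 nm. Values: AC50 from titration.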

[16] = target: Dual specificity protein kinase CLK4 (Homo sapiens) (UniProt Q9HAZ1); test: qHTS Assay for Inhibitors of CDC-like Kinase 4 (ADP-Glo Assay) (AID 1771); also: nearly all actives have a fitted effect of over 70% in size; also: potency is read from the fitted curve at half-maximal effect
Summary of the method: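 Kinase reaction: Clk4 at 25 nM, RS repeat peptide substrate at 100 uM, ATP at 1 uM, 1 hr, room temperature. Product ADP detected as luciferase signal via ADP-Glo.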

[17] = target: Dual specificity protein kinase CLK4 (Homo sapiens) (UniProt Q9HAZ1); test: qHTS Assay for Inhibitors of CDC-like Kinase 4 (ADP-FP Assay) (AID 1795);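 also: recombinant human CLK4 phosphorylating RS repeat peptide at 1 µM ATP; % is scaled to controls: 0 for no effect and ±100 for the full control effect; nearly all actives have a fitted effect of over 60% in size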
Summary of the method: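 Recombinant Clk4 (6.25 nM) phosphorylated 100 uM RS repeat peptide with 1 uM ATP in 25 mM Tris pH 7.5, 10 mM MgCl2, 0.5 mM EGTA, 2.5 mM DTT, 0.01% Triton X-100 for 1 h. ADP was detected by Transcreener ADP2 competitive fluorescence polarization after 30 min at room temperature.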

[18] = qHTS Assay for Identification of Small Molecule Agonists for Hypoxia Response Element Signaling Pathway (AID 914; active = well fitted activation curve with a large enough effect in the signal ratio, with a control signal flat, not every such curve was filed as active; the % refers to the signal ratio; also: % of control where 0% means no effect); details: ME-180 (cervical carcinoma) HRE-bla reporter, beta-lactamase ratio, CoCl2, 17 h; activation: hits give high values
Summary of the method: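 In Opti-MEM containing 0.5% dialyzed FBS and 10 mM HEPES, ME-180 HRE-bla cells received a compound titration and EC50 CoCl2. They were incubated 17 hours, then CCF4-loaded 2.5 hours at room temperature before ratio reading.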

SMILES | Potency [1] | activity change, negative = inhibition [2] [%] | activity, negative = inhibition [3] [%] | Potency [4] [µM] | Potency [5] [µM] | Potency [6] | Potency [7] | Potency [8] | Potency [9] | Potency [10] | Potency [11] | Potency [12] | outcome [13] | Potency [14] [µM] | activity change, negative = inhibition [15] [%] | Potency [16] | Potency [17] | activation [18] [%]
COc1ccc2[nH]cc(CCNc3ccnc(-c4ccoc4)n3)c2c1 | 0.501 µM (active) | -2.92 | -23.2 | > 46 | > 46 | inactive | inactive | 3.16 µM (active) | inactive | 0.501 µM (active) | 14.1 µM (active) | inactive | inactive |  |  |  |  | 
CN(C)C(=O)c1ccc(-c2cc(N(C)Cc3ccco3)ncn2)cc1 | 25.1 µM (active) | -13.4 | 16.7 | > 46 | > 46 | inactive | inactive |  |  |  |  | inactive | inactive | > 11.4 | -8.02 | 28.2 µM (active) | inactive | 
CN1CCN(c2ccnc(-c3cccnc3)n2)CC1 |  | 0.489 | 12.4 | > 46 | > 46 | inactive | inactive |  |  |  | 25.1 µM (active) | inactive | inactive | > 11.4 | -0.185 |  |  | 
CNc1ncncc1-c1ccccc1C(F)(F)F | inactive | 11.4 | 22.6 | > 46 | > 46 | inactive | inactive | 0.794 µM (active) | inactive |  |  | inactive | inactive | > 11.4 | 2.43 | inactive | inactive | 
COc1cccc(Cn2c(=O)cnc3cnc(Nc4ccccc4)nc32)c1 |  | 17.1 | -29.7 | > 46 | > 46 | inactive | inactive |  |  |  |  | inactive | inactive | > 11.4 | -26.5 | 2.24 µM (active) | inactive | 
Cc1nc2cnc(N(C)C)nc2n(CCc2ccccc2)c1=O | 1.26 µM (active) | -14.5 |  | > 9.22 | > 46 | inactive |  |  | inactive | 0.631 µM (active) |  | inactive | inactive | > 11.4 | -5.39 | 35.5 µM (active) | inactive | -12
COc1cccc(-c2cncnc2Nc2ccccc2)c1 |  | 0.84 | -2.57 | > 46 | > 46 | inactive |  |  |  |  |  |  | inactive | > 11.4 | -6.33 | inactive | inactive | 
